Holding throughout (assay): NCI-60 one-dose screen, 48 h (100 = growth as untreated, 0 = no growth, -100 = all killed)
Holding throughout (conditions): 10 µM unless noted

Assay [1] deals with T-47D breast.
Assay [2] has as its system SW-620 colon.
Assay [3] relates to MCF7 breast.
Assay [4] concerns HCT-116 colon.
In assay [5] the test system is HCC-2998 colon.
In assay [6] the test system is KM12 colon.
Assay [7] has as its system BT-549 breast.
Assay [8] deals with MDA-MB-435 melanoma.

SMILES strings stand for the structures. About 83,000 compounds went through this panel and 20% of them were active in at least one assay; those are over-represented in the sample as a whole.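 Treatment: one concentration, 48 hours, 96-well format. Scoring: percent growth, with anything below 10 considered active.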 Values without a mark were called inactive. Calls of active or inactive are those of the source.

On to `CCOC(=O)CC(c1ccccc1)C(C#N)c1ccccc1` (centres undefined), for which the growth is 89.6% in assay [1]; 95.3% in assay [2]; 99.8% in assay [3]; 92% in assay [4]; 114% in assay [5]; 92.3% in assay [6].

Turning to `O=[N+]([O-])c1cc(CCl)ccc1OCCBr`, the growth in assay [1] was 88.3%; in assay [2] it was 106%; in assay [3], 89.7%; in assay [4], 93.9%; in assay [5], 104%; in assay [6], 113%.

On to `CC(C)=CCC[C@](C)(O)[C@H]1CC[C@]2(C)[C@@H]1CC[C@@H]1[C@@]3(C)CC/C(=N/O)C(C)(C)[C@@H]3CC[C@]12C`, for which the growth in assay [7] is 1.19% [100 µM] (active); in assay [8], 5.38% [100 µM] (active); in assay [2] it was -48% [100 µM] (active); in assay [3], 10% [100 µM]; in assay [4] it was -9.52% [100 µM] (active); in assay [5] it was 10.9% [100 µM]. Also, the growth in assay [6] is 15.8% [100 µM].

In the case of `O=C1/C(=C/c2cccc(OCc3ccccc3)c2)Oc2cc(OCCN3CCCCC3)ccc21`, the growth in assay [7] was 75.6%; in assay [8], 85.4%; in assay [2] it was 67.3%; in assay [3], 50.7%; in assay [4], 52.8%; in assay [5], 93.3%. Besides, the growth in assay [6] was 67.9%.

Consider `C=C(C)[C@@H]1CC[C@]2(C(=O)N3CCN(C)CC3)CC[C@]3(C)[C@H](CC[C@@H]4[C@@]5(C)C/C(=C/c6ccncc6)[C@H](O)C(C)(C)[C@@H]5CC[C@]43C)[C@@H]12`, for which the growth in assay [7] was -43% [100 µM] (active); in assay [8] it was -39.7% [100 µM] (active); in assay [2], -55.4% [100 µM] (active); in assay [3], -60.6% [100 µM] (active); in assay [4] it was -79.3% [100 µM] (active); in assay [5], -80.7% [100 µM] (active). For the same molecule, in assay [6], the growth was -80.4% [100 µM] (active).

For the molecule `Cc1nc(-c2ccccc2)sc1CC#N`, the growth in assay [7] was 113%; in assay [8] it was 105%; in assay [2], 103%; in assay [3], 102%; in assay [4] it was 108%; in assay [5], 109%. Besides, in assay [6], the growth was 107%.

In the case of `O=C(CCCCCCSc1nc(-c2ccc(Cl)cc2)cc(-c2ccc(Cl)cc2)n1)NO`, the growth was 13.2% in assay [1]; 35.8% in assay [2]; 14.5% in assay [3]; 18.4% in assay [4]; 78.7% in assay [5]; 47.4% in assay [6].

For the molecule `COc1cccc(-c2[nH]c(=S)ncc2C(=O)c2ccccc2)c1`, the growth is 73.9% in assay [7]; -20% (active) in assay [8]; 66.6% in assay [2]; 69.8% in assay [3]; 61.3% in assay [4]; 102% in assay [5]. The growth in assay [6] was 51.5%.

In the case of `CC1Cc2ccc(OCCN(C)C)cc2C1=O` (centres undefined), the growth in assay [7] is 99.3%; in assay [8], 102%; in assay [2] it was 101%; in assay [3], 100%; in assay [4], 95.4%; in assay [5] it was 109%.

On to `COc1cc2c(cc1OC(C)=O)C(=O)CCCC2`, for which the growth in assay [1] is 101%; in assay [2], 95.8%; in assay [3], 92.3%; in assay [4] it was 82.6%; in assay [5], -10.1% (active); in assay [6], 106%.

Turning to `COc1cc(-c2nc(SCCC(C)C)nc(Nc3ccc(S(N)(=O)=O)cc3)c2C#N)cc(OC)c1OC`, the growth was 27.6% in assay [7]; 22.2% in assay [8]; 36.3% in assay [2]; 16.9% in assay [3]; 3.77% (active) in assay [4]; 35.2% in assay [5]. The growth in assay [6] was 19.9%.

Consider `CC(C)CCNCC(C)(C)O`, for which the growth in assay [7] is 110%; in assay [8] it was 112%; in assay [2], 109%; in assay [3], 109%; in assay [4] it was 109%; in assay [5], 109%. Also, in assay [6], the growth was 116%.

For `O=C(O)c1ccccc1C(F)(F)F`, the growth in assay [1] is 76.5%; in assay [2], 98.7%; in assay [3], 92.8%; in assay [4], 91.2%; in assay [6], 96.3%.

In the case of `CSc1nc(=S)c2nc(SC)n(-c3ccccc3)c2[nH]1`, the growth was 104% in assay [7]; 103% in assay [8]; 97.1% in assay [2]; 90.7% in assay [3]; 93.1% in assay [4]; 115% in assay [5].

Take `CC1(C)CC[C@]2(C(=O)O)CC[C@]3(C)C(=CC[C@@H]4[C@@]5(C)C/C(=C/c6cccnc6)[C@H](O)C(C)(C)[C@@H]5CC[C@]43C)[C@@H]2C1`: the growth in assay [7] is 0.607% [100 µM] (active); in assay [8], 7.02% [100 µM] (active); in assay [2], 13.3% [100 µM]; in assay [3], 3.95% [100 µM] (active); in assay [4], -33.4% [100 µM] (active); in assay [5], -37.5% [100 µM] (active). Besides, in assay [6], the growth is -38.1% [100 µM] (active).

As to `O=C(CSc1nc2ccc([N+](=O)[O-])cc2[nH]1)Nc1cccc(Cl)c1`, the growth in assay [7] was 17.2%; in assay [8], 20.5%; in assay [2] it was 39.9%; in assay [3], 15.3%; in assay [4], 14.7%; in assay [5], 34.4%. Moreover, the growth in assay [6] was 23.9%.

The values above are taken from PubChem BioAssay (NCI).
